Screening data as filed in PubChem.
Rows were chosen to be rich in hits. Some 8.7% of all compounds tested hit in one or more screens of this group.
Vaccinia Venus = inhibitors of vaccinia virus (Venus reporter); Vaccinia virus Venus reporter expression, fluorescence; Potency, µM (highest dose often 36.5 µM), actives largely listed as inhibitors; 330,000 tested, 0.46% active; AID 720580; calls by dose curve; tested in A549 cells; further: nearly all actives have a fitted effect of over 30% in size
VACV mCherry inh = vaccinia inhibition (mCherry reporter); Vaccinia virus mCherry reporter infection, fluorescence; Potency, µM (doses to about 36.5 µM), usual class: inhibitors; 310,000 tested, 0.63% active; AID 720579; calls by dose curve; tested in A549 cells; further: nearly all actives have a fitted effect of over 35% in size
AMA1 RON2 block = inhibitors of Plasmodium falciparum AMA1-RON2 interaction; AlphaScreen AMA1-biotinylated RON2 peptide binding; Potency, µM (top dose mostly 58.2 µM), usual class: inhibitors; 360,000 tested, 0.2% active; AID 720542; further: nearly all actives have a fitted effect of over 45% in size
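AMA1 (3D7) with his tag at 25 nM final met compounds first, then biotinylated RON2 peptide at 25 nM; detection used donor plus acceptor beads, 10 µg/mL apiece, read by AlphaScreen after 30 min at room temperature.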
Pf growth 96h = P. falciparum growth inhibition at 96 hour, primary screen for plastid delayed-death inhibitors. P. falciparum luciferase reporter growth, 96 h. Potency, µM (top dose mostly 28.7 µM), actives largely listed as inhibitors. 320,000 tested, 6.9% active. AID 504834
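Infected RBCs, 2% Hct / 0.05% parasitemia final; luciferase-reporter P. falciparum; cpd 96 h, 37 C, 5% CO2; luciferase detection reagent; luminescence.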
Pf growth 48h = inhibits P. falciparum growth in the first generation, 48 h | P. falciparum luciferase growth in erythrocytes, 48 h | Potency, µM (series often up to 28.7 µM), actives largely listed as inhibitors | 310,000 tested, 5.9% active
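Read-out is firefly luciferase luminescence from an integrated reporter in P. falciparum, so falling signal marks reduced parasite growth. Infected erythrocytes were at 2% hematocrit and 0.1% parasitemia (final) in Albumax-supplemented RPMI 1640.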
A number is an active result; 0 = inactive; ? = inconclusive; - = no result given; [ ] = another dose, or the depositor's remark. Unless noted, the call rests on the fitted dose curve; in most records, active means well fitted curve in the direction sought with a large enough effect; inconclusive means small, poorly fitted or top-dose-only effect, or another doubt; inactive means no such curve, though single readings can be large; an effect the other way counts as inactive or inconclusive.

SMILES	Vaccinia Venus	VACV mCherry inh	AMA1 RON2 block	Pf growth 96h	Pf growth 48h
Cc1cccc(C)c1OCC(=O)Nc1ccccc1N1CCCCC1	-	-	0	?	12µM
COc1ccc(N2CCN(C(=O)c3cc4cc5ccc(Cl)cc5nc4o3)CC2)cc1	0	0	-	-	-
Cc1oc(-c2cccc(Cl)c2)nc1CSc1nncn2c1cc1occc12	0	0	-	-	-
CCN(c1cccc(C)c1)S(=O)(=O)c1ccc(-c2cc(C)no2)s1	-	-	0	12µM	?
Cc1ccccc1Cn1c2ccccc2c2cn[nH]c(=O)c21	?	?	0	10µM	?
Cc1ccc(C)c2[nH]c(=O)c(C(c3nnnn3Cc3ccco3)N3CCc4ccccc4C3)cc12 (stereo not drawn)	0	0	0	6.57µM	11.7µM
COc1ccc(Nc2nc(N)nc(CSC(=S)N3CCN(c4ccccc4)CC3)n2)cc1	?	0	0	12µM	?
FC(F)(F)c1cc(-c2ccco2)nc(NCc2cccnc2)n1	0	0	0	?	11.7µM
Cc1cc(/C=C/c2cccc3sc(C)[n+](CCCCI)c23)ccc1N(CCCl)CCCl	0	0	-	-	-
CCN(/N=C/c1ccc(Cl)cc1)c1cc(=O)n(C)c(=O)[nH]1	0	0	0	?	0
CCOc1ccc(NC(=O)CC2SC(N)=NC2=O)c([N+](=O)[O-])c1 (stereo not drawn)	0	0	0	0	0
O=C(c1ccc(S(=O)(=O)N2CCCC2)cc1)N1CCCc2ccccc21	0	-	0	0	0
CCCCn1c(SCC(=O)c2ccccc2)nc2c(sc3ccccc32)c1=O	0	0	-	-	-
Cc1cc(C)nc(-n2ncc3c2CC(c2ccccc2C)CC3=O)n1 (stereo not drawn)	-	-	0	5.2µM	?
CC(=O)Nc1ccc(OCC(O)CN2CCN(c3ccc(Cl)cc3)CC2)cc1 (stereo not drawn)	0	0	0	?	?
O=C(NCc1cccnc1)c1nn(-c2ccccc2F)nc1CO	0	0	-	-	-
CCc1nnc(NS(=O)(=O)c2ccc(NC(=S)NC(=O)/C=C/c3ccc(F)cc3)cc2)s1	0	0	0	10µM	0
O=C(Nc1cccs1)Nc1ccc(Br)cc1F	0	?	0	11.7µM	?
CCCNc1nc(Nc2ccc([N+](=O)[O-])cc2)nc(N2CCOCC2)n1	0	?	-	-	-
COc1ccc(C2C=C(c3ccc(C)cc3)Nc3ncnn32)cc1 (stereo not drawn)	0	-	0	0[5.75 µM]	12µM
CC1(C)C(=O)C=C[C@]2(C)[C@H]3CC[C@@]4(C)[C@H](c5ccoc5)OC(=O)[C@H]5O[C@]54[C@]3(C)[C@H](O)C[C@@H]12	0	0	0	8.3µM	12µM
Cc1ccc2c(COn3nnc4ccc(S(=O)(=O)N(C)C)cc43)cc(=O)oc2c1C	-	-	-	10µM	0
CCOC(=O)C1=C(O)/C(=C/c2ccc(-c3ccccc3C(=O)O)o2)SC1=Nc1ccc(C)cc1	-	-	0	0.928µM	?
COCCNc1nc2c(c(=O)n(Cc3ccc(OC)cc3)c(=O)n2C)n1C	-	-	0	0	0
Oc1c(N=NC(=S)Nc2ccccc2F)c2ccccc2n1Cc1ccccc1	-	-	0	0	?
SMILES	Vaccinia Venus	VACV mCherry inh	AMA1 RON2 block	Pf growth 96h	Pf growth 48h
CC(C)(C)c1ccccc1NC(=O)c1ccc2c(c1)SC1=NS(=O)(=O)CCN12	0	0	0	?	?
O=C(COc1ccccc1-c1nc(-c2ccccc2)no1)Nc1ccccc1[N+](=O)[O-]	0	0	-	-	-
Cn1c(=O)c2c(nc(NCc3ccccc3)n2Cc2ccc(F)cc2)n(C)c1=O	-	-	-	15µM	?
COc1cc(OC)cc(C(=O)NCC(=O)N2CCN(c3ccc(O)cc3)CC2)c1	0	0	0	?	0
COc1cc(C(=O)N/N=C(\c2ccccc2)c2ccccn2)cc(OC)c1OC	-	-	0	9.3µM	0.93µM
COc1cc(C(=O)NC2CCCc3c2cnn3-c2ccccc2F)cc(OC)c1OC (stereo not drawn)	0	0	0	3.3µM	?
O=C(c1ccc2c(=O)n3c(nc2c1)CCCCC3)N1CCN(c2ccccc2)CC1	0	0	0	0	0
CCOc1c(OC(C)=O)ccc(/C=C/c2ccc3cccc(OC)c3n2)c1[N+](=O)[O-]	?	?	0	0	4.7µM
CC(=O)c1c(C)oc2ccc(N(C(=O)Oc3ccccc3)S(=O)(=O)c3ccc(Br)cc3)cc12	0	0	-	-	-
Cc1[nH]nc(-c2ccc(OCc3cnn(-c4ccccc4)c3)cc2O)c1Oc1ccc(F)cc1	0	-	0	9.3µM	?
CC(NC(=O)CCl)c1ccc(Cl)c(Cl)c1 (stereo not drawn)	0	?	0	3.7µM	-
CCC(c1nnnn1C1CCCCC1)N(Cc1ccco1)Cc1cc2ccc(OC)cc2[nH]c1=O (stereo not drawn)	0	0	0	0	7.38µM
CCCCN1C(=O)/C(=C/C=C2\SCCN2C)SC1=S	0	0	10µM	0	0
O=C(O)CCC(=O)Nc1ccc(C(=O)OC2CCCCC2)cc1	0	0	0	0	-
Cc1ccc2nc(Cl)c3cc(C(=O)N4CCCC(C)C4)sc3c2c1 (stereo not drawn)	0	0	-	-	-
CC(C)N(C(=O)CSc1nc2ccccc2n1Cc1ccc(F)cc1)C(C)C	-	-	0	0	4.7µM
COc1cc(/C=C(/C)[N+](=O)[O-])ccc1OCc1ccccc1Cl	11µM	?	?	?	0
COc1ccc(-c2cc3c(=O)n(CC(=O)Nc4ccc(Br)c(C)c4)ccn3n2)cc1OC	0	0	-	-	-
CC(=O)N1CCC2(CC1)OC(=O)C(C)=C2C(=O)NCc1cccc(Cl)c1	0	0	-	-	-
Cc1ccc(S(=O)(=O)N(C(=O)c2ccncc2)c2ccc(OC(=O)c3ccncc3)c3ccccc23)c(C)c1	0	0	0	9.3µM	-
COc1cccc(NC(=O)c2ccc(NCCCN3CCC(C)CC3)c([N+](=O)[O-])c2)c1	0	0	0	?	2.08µM
COc1ccc(C2c3cccn3CCN2S(=O)(=O)c2ccccc2[N+](=O)[O-])cc1OC (stereo not drawn)	0	0	-	-	-
COc1ccccc1S(=O)(=O)Cc1ccc(C(=O)N2CCN(c3cc(Cl)ccc3C)CC2)o1	0	0	-	-	-
CN1CCCc2ccccc21	0	0	-	-	-
COCCn1c(=O)[nH]c2cc(C(=O)N3CCN(c4ccc(F)cc4)CC3)ccc2c1=O	0	0	-	-	-
SMILES	Vaccinia Venus	VACV mCherry inh	AMA1 RON2 block	Pf growth 96h	Pf growth 48h
CCOc1ccc(-c2nc(CSCC(=O)NC3CCCc4ccccc43)c(C)o2)cc1 (stereo not drawn)	-	-	0	13µM	-
COCCn1nnnc1C(c1ccc(OC)c(OC)c1)N1CCN(c2nc3ccccc3s2)CC1 (stereo not drawn)	0	?	0	2.94µM	13.1µM
CCOC(=O)C1CCCN(C(=O)c2ccc3[nH]c4c(c3c2)CC(C)CC4)C1 (stereo not drawn)	0	0	0	?	9.3µM
S=c1nc(C2CC2)[nH]c2ccccc12	0	0	0	-	0
COCCN1Cc2cccc(C(=O)Nc3ccc(-c4nc5ccccc5[nH]4)cc3)c2C1=O	0	0	0	?	?
CCOC(=O)c1c(C)[nH]c(C(=O)OCC(=O)N2CCN(S(=O)(=O)c3ccc(C)cc3C)CC2)c1C	-	-	0	7.4µM	15µM
C(=N\Nc1ncnc2sc3c(c12)CCC3)/c1cccs1	-	-	-	?	0
